Calls of active or inactive are those of the source.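 The calls were made as follows: active = compound that made reporter-free parental cells show up as glowing objects under laser imaging, so likely a fluorescent false positive; inactive = the rest.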
Experiment: Parental Cell Counter Screen Assay for Epigenetic Modulators
Conditions: parental c127i cells, compound fluorescence imaging, 30 h
Text: NIH Molecular Libraries Screening Centers Network [MLSCN] NIH Chemical Genomics Center [NCGC] MLSCN Grant: 1 X01 MH079860-01 Assay Provider: Elisabeth D. Martinez, University of Texas SW Medical Center NCGC Assay Overview: This assay is a counter screen for the Locus Derepression (LDR) assay (PubChem AID 597). The LDR assay detects the derepression of a GFP reporter that is stably integrated in a region of the genome of murine c127i mammary cells that is presumably silenced. Compounds that cause derepression of the locus to express GFP are identified by enumerating GFP positive cells using a laser-scanning microplate cytometer. […] Compounds active in the parental c127i cells are likely fluorescent.
NCGC Assay Protocol Summary: Two hundred and fifty cells in 5 uL per well were dispensed into black, clear-bottom 1536-well plates. Twenty-three nL compound was transferred to the assay plate and cells were incubated 30 hours at 37 C. Medium was removed, cells were washed two times with PBS, and fluorescent cells were enumerated as objects between the sizes of 20 to 120 um width and depth using a laser-scanning microplate imager (Acumen Explorer Ex3, TTP Labtech).

SMILES	outcome
COC(=O)c1cccc(NC(c2ccccn2)c2ccc3cccnc3c2O)c1 (stereo not given)	inactive
O=C1OCCC1Sc1cccc2cccnc12 (stereo not given)	inactive
Oc1c(C(Nc2ccccc2C(F)(F)F)c2ccccn2)ccc2cccnc12 (stereo not given)	inactive
CC(C)C(=O)NC(c1ccco1)c1cc([N+](=O)[O-])c2cccnc2c1O (stereo not given)	inactive
Cc1ccc2ccc(C(Nc3cccc(Cl)c3)c3ccccn3)c(O)c2n1 (stereo not given)	inactive
Oc1c(C(Nc2ccccn2)c2ccccn2)ccc2cccnc12 (stereo not given)	inactive
COc1ccc(NC(c2ccccn2)c2ccc3cccnc3c2O)cc1 (stereo not given)	inactive
O=C(Cc1ccccc1)NC(c1ccco1)c1ccc2cccnc2c1O (stereo not given)	inactive
CC(C)C(=O)NC(/C=C/c1ccccc1)c1cc([N+](=O)[O-])c2cccnc2c1O (stereo not given)	inactive
O=Nc1ccc(O)c2ncccc12	inactive
O=C(CSc1cccc2cccnc12)NCc1ccccc1	inactive
CN(C)C(=O)CSc1cccc2cccnc12	inactive
Cc1ccc(N=Nc2ccc(O)c3ncccc23)cc1C	inactive
COCc1cc(CN2CCN(C)CC2)c(O)c2ncccc12	inactive
CC(C)C(=O)NC(c1ccc(N(C)C)cc1)c1ccc2cccnc2c1O (stereo not given)	inactive
CCNc1nc(NCC)nc(-n2cc(C(=O)c3cc(Cl)ccc3O)cn2)n1	inactive
COc1ccc(C(=O)NC(c2ccco2)c2cc(Cl)c3cccnc3c2O)cc1 (stereo not given)	inactive
CN1C(=S)SC(c2ccccc2)N(C)C1c1ccccc1 (stereo not given)	inactive
O=C(CSc1cccc2cccnc12)Nc1ccccc1	inactive
O=C(CC(c1ccco1)S(=O)(=O)c1ccccc1)c1ccc(F)cc1 (stereo not given)	inactive

SMILES	outcome
CCOCc1ccc(O)c2ncccc12	inactive
CC(C)C(=O)NC(c1ccco1)c1cc(Cl)c2cccnc2c1O (stereo not given)	inactive
Cc1cc(C)n(-c2nc(N(C)C)nc(N(C)C)n2)n1	inactive
Cc1cc(C)n(-c2nc(NC(C)(C)C)nc(NC(C)(C)C)n2)n1	inactive
Cc1cc(NC(c2ccccn2)c2ccc3cccnc3c2O)no1 (stereo not given)	inactive
Cc1cc(C)n(-c2nc(NC(C)C)nc(NC(C)(C)C)n2)n1	inactive
COc1ccc(C)cc1NC(c1ccccn1)c1ccc2cccnc2c1O (stereo not given)	inactive
CCCCC1CC1C(=O)Nc1ccc(OC)c(OC)c1 (stereo not given)	inactive
CC(/C=C/C(=O)NO)=C\[C@@H](C)C(=O)c1ccc(N(C)C)cc1	inactive
CCN1CSC(=S)N(CC)C1	inactive
O=C(CSc1cccc2cccnc12)N1CCCC1	inactive
CCNc1nc(NCC)nc(-n2nc(C)cc2C)n1	inactive
COc1ccc(C(NC(=O)C(C)C)c2ccc3cccnc3c2O)cc1 (stereo not given)	inactive
O=C(Oc1cccc2cccnc12)c1ccc(Br)o1	inactive
COc1ccc(C)cc1N=Nc1ccc(O)c2ncccc12	inactive
c1ccc(Nc2nc(Nc3ccccc3)nc(-n3cccn3)n2)cc1	inactive
CC(C)C(=O)NC(c1ccc(C(C)C)cc1)c1cc(Cl)c2cccnc2c1O (stereo not given)	inactive
CC(C)C(=O)NC(c1cccs1)c1cc(Cl)c2cccnc2c1O (stereo not given)	inactive
CC(C)C(=O)NC(c1ccc(Cl)cc1Cl)c1ccc2cccnc2c1O (stereo not given)	inactive
CC(C)C(=O)NC(c1ccco1)c1ccc2cccnc2c1O (stereo not given)	inactive

From PubChem BioAssay AID990 (National Center for Advancing Translational Sciences (NCATS), 2007)
